Results on 17 molecules are retold here after PubChem BioAssay (EPA / NIEHS).

In test [1] the target is human Thyroid hormone Receptor beta (TRb), THRB (gene 7068) (UniProt P10828). Briefly: ATG_hTRb_XSP2: Attagene TRANS-FACTORIAL Multi-Species (XSP2) HepG2 Assay for human Thyroid hormone Receptor beta (TRb) (AID 2283840).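 Note: actives raise reporter mRNA so potency reflects agonist-like gain of signal.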 Put shortly: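 Gain-of-signal reporter transcription, referenced to DMSO, was measured in transiently transfected HepG2 after 24 h exposure; labeled RT-PCR products were resolved by capillary electrophoresis. Assay medium included 3 nM 6-alpha-fluorotestosterone and 1.5 nM norgestrel.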

The subject of test [2] is Sodium/Iodide Symporter (NIS), SLC5A5 (gene 6528). Nature of the test: CPHEA_Stoker_NIS_Inhibition_RAIU: CPHEA's Radioactive Iodide Uptake (RAIU) Assay for Sodium/Iodide Symporter (NIS) Inhibition, Stoker and Laws Labs (AID 2283841). The procedure, abridged:
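Iodide uptake read as CPM of intracellular 125I (final 329 pM) after 2 h room-temperature exposure in HEPES-buffered HBSS, pH 7.4. Human NIS-expressing HEK293T cells; six concentrations 0.001–100 uM, 0.5% DMSO, normalised to DMSO wells.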

The nature of test [3]: CPHEA_Stoker_NIS_Cytotoxicity: Cytotoxicity Assessment for CPHEA's Radioactive Iodide Uptake (RAIU) Assay for Sodium/Iodide Symporter (NIS) Inhibition, Stoker and Laws Labs (AID 2283897).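 For AC50: active means loss of ATP signal versus DMSO meaning cytotoxicity.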 The procedure, abridged:
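CellTiter-Glo ATP luminescence gauged viability in HEK293T cells expressing human NIS after 2 h chemical exposure. Concentrations ran 0.001–100 uM in 0.5% DMSO; DMSO served as baseline for the loss-of-signal fit.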

Test [4] is described as follows: CEETOX_H295R_OHPREG_noMTC: CeeTox H295R High-throughput Steroidogenesis Assay for OH-Pregnenolone (OHPREG), maximum tolerated concentration (MTC) filtered results only (AID 2283912; active = hit-call score of the fitted dose curve at least 0.9, where 1 is the maximum; inactive = score below 0.9). The settings on record: actives raise or lower the signal. The procedure, abridged:
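Steroidogenesis in H295R cells (OECD 456, modified): after 48 h forskolin priming and 48 h chemical treatment, secreted 17alpha-hydroxypregnenolone is measured by HPLC-MS/MS. Activity is fitted in both directions against DMSO; concentrations are not filtered by MTT-based MTC.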

Test [5] in a line: CEETOX_H295R_OHPROG_noMTC: CeeTox H295R High-throughput Steroidogenesis Assay for OH-Progesterone (OHPROG), maximum tolerated concentration (MTC) filtered results only (AID 2283914; active = hit-call score of the fitted dose curve at least 0.9, where 1 is the maximum; inactive = score below 0.9). The settings on record: actives raise or lower the signal. The procedure: CEETOX_H295R is a cell-based, multiplexed-readout assay that uses H295R, a human adrenal gland cell line, with measurements taken at 48 hours after chemical dosing in a 96-well plate.CEETOX_H295R_OHPROG_noMTC is one of 12 assay component(s) measured or calculated from the CEETOX_H295R assay (11 hormones and 1 viability assay). It is designed to make measurements of hormone induction, a form of inducible reporter, as detected with absorbance signals by HPLC-MS-MS technology. The concentrations for these components have not been pre-filtered for the maximum tolerated concentration (MTC) based on the MTT assay (_noMTC).Data from the assay component CEETOX_H295R_OHPROG_noMTC was analyzed into 1 assay endpoint. This assay endpoint, CEETOX_H295R_OHPROG_noMTC, was analyzed with bidirectional fitting relative to DMSO as the negative control and baseline of activity. Using a type of inducible reporter, gain or loss-of-signal activity using HPLC-MS-MS was used to understand synthesis of 17alpha-hydroxyprogesterone in H295R cell line at 48hr of chemical exposure, without filtering concentrations for maximum tolerated concentration (MTC). To generalize the intended target to other relatable targets, this assay endpoint is annotated to the steroid hormone intended target family, where the subfamily is progestagens.
Cell culture and media preparation procedures were conducted in accordance with OECD Test No. 456 guidelines, with minor modifications. H295R cells (ATCC CRL-2128) were expanded for 5 passages and frozen in batches in liquid nitrogen. […] For steroid quantification, media samples were shipped to OpAns, LLC (Durham, NC) on dry ice, and samples were thawed to room temperature prior to liquid-liquid extraction. […] Steroid hormones were separated by HPLC, eluted using a reverse phase C18 gradient with electrospray positive ionization, followed by quantification by tandem mass spectrometry (MS/MS). Data were acquired on a MassHunter Workstation Acquisition version B03.01 (Agilent Technologies, Inc.) and processed using MassHunter Quantitative Analysis for QQQ. Accuracy was determined for each hormone analyte from 3 standards to determine upper and lower limits of quantification (ULOQ and LLOQ, respectively) using a 7-point standard curve. Precision and accuracy of the extraction and quantification methods were calculated as the percent relative standard deviation (%RSD) of the spiked standards and percent spiked standard recovered, respectively. The goal was to achieve 100% accuracy (i.e., recover all spiked-in standard at quantification with minimal loss during run time) and good precision (i.e., have %RSD <15% to ensure reproducibility). Test medium was removed following chemical exposure, and cell viability was evaluated in the same wells by MTT. […]

Test [6] can be described thus: CEETOX_H295R_ANDR_noMTC: CeeTox H295R High-throughput Steroidogenesis Assay for Androstenedione (ANDR), maximum tolerated concentration (MTC) filtered results only (AID 2283915; active = hit-call score of the fitted dose curve at least 0.9, where 1 is the maximum; inactive = score below 0.9). The settings on record: actives raise or lower the signal. The procedure, abridged: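 H295R cells, passage 10 or below, prestimulated 48 h with 10 uM forskolin, then exposed 48 h to chemical in 0.1% DMSO. Medium androstenedione extracted with MTBE, quantified by HPLC-MS/MS; concentrations not MTC-filtered; bidirectional fit versus DMSO.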

Inconclusive results are not listed. More than one record can exist for a structure, and the calls need not agree. Calls of active or inactive are those of the source. Rule for the calls, unless noted: active = hit-call score of the fitted dose curve at least 0.9, where 1 is the maximum; inconclusive = response in the unintended direction; inactive = score below 0.9.

human Thyroid hormone Receptor beta (TRb), THRB (gene 7068), sequence (P10828 whole entry, looked up): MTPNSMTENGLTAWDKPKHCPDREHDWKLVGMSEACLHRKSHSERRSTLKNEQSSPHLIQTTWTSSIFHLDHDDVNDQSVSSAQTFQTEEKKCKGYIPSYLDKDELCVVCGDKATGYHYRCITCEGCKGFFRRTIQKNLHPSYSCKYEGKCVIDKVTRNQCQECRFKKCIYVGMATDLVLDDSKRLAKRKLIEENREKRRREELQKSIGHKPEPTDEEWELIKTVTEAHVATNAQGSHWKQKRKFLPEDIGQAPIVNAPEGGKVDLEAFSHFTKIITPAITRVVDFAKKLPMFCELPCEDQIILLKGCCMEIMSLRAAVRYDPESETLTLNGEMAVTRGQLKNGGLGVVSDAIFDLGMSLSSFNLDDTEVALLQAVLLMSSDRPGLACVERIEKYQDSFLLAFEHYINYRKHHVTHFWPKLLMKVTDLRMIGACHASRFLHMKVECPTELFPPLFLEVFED

For the molecule `Cc1cc(-c2ccc(N)c(C)c2)ccc1N`, in test [1], the molecule was classed as inactive.

As for `Clc1ccc(C(c2ccccc2Cl)C(Cl)(Cl)Cl)cc1` (configuration not stated), in test [1], the molecule was called inactive. `CCNc1nc(NC(C)C)nc(SC)n1`: the outcome in test [2] and in test [3] was inactive. For the molecule `Cc1ccccc1CO[C@@H]1C[C@@]2(C(C)C)CC[C@]1(C)O2`, the outcome in test [2] and in test [3] was inactive. As for `O=NN(c1ccccc1)c1ccccc1`, the outcome in test [2] and in test [3] was inactive.

Consider `COc1ccc(O)c(C(C)(C)C)c1`, for which the result in test [3] was inactive. `O=C(O)C(F)(F)C(F)(F)C(F)(F)C(F)(F)C(F)(F)F`: in test [2], the outcome was inactive. For `ClC(Cl)=C(c1ccc(Cl)cc1)c1ccc(Cl)cc1`, the molecule was called inactive in test [1] and in test [3]. Regarding `CCC(C)c1cc([N+](=O)[O-])cc([N+](=O)[O-])c1O` (configuration not stated), the outcome in test [2] and in test [3] was inactive. For the molecule `CC#Cc1cc(C)nc(Nc2ccccc2)n1`, the result in test [2] and in test [3] was inactive.

Regarding `CC(C)(O)C(=O)Nc1ccc([N+](=O)[O-])c(C(F)(F)F)c1`, the molecule was called inactive in test [1] and in test [3]. Consider `CC(C)(c1ccccc1)c1ccc(O)cc1`, for which the molecule was called inactive in test [1], in test [2] and in test [3]. `O=C(O)C(F)(F)C(F)(F)C(F)(F)C(F)(F)C(F)(F)C(F)(F)C(F)(F)C(F)(F)F`: the AC50 (in general, the concentration giving half of the maximal activity seen) in test [2] was 12000 nM (active). The outcome in test [3] was inactive. As for `CCOP(=S)(OCC)SCSC(C)(C)C`, the result in test [3] was inactive. In the case of `CCC(=O)O[C@H]1CC[C@H]2[C@@H]3CCC4=CC(=O)CC[C@]4(C)[C@H]3CC[C@]12C`, the values for the AC50 in test [1] and in test [3] were 157 nM (active) and 646 nM (active), respectively. Further, the molecule was called inactive in test [1] and in test [2]. With `C[C@]12CCC(=O)C=C1CC[C@@H]1[C@@H]2CC[C@]2(C)C(=O)CC[C@@H]12`, the molecule was called inactive in test [1]. Regarding `CCCCCCCCOC(=O)c1ccccc1C(=O)OCCCCCCCC`, the molecule was classed as inactive in test [4], in test [5] and in test [6].
